# Assay results as given in the supplement of paper PMC6411743.
# ± gives the standard deviation of the averaged measurements. Targets with the largest changes are over-represented here; the source holds about 6,500 in all.
# Legend:
# Assay in all cases: NP40-soluble protein abundance relative to vehicle (solubility fold change) (ratio); higher = more soluble protein in presence of ATP
# ALG5 = biological target: T1, ALG5 (UniProt Q9Y673)
# T1 sequence (whole entry): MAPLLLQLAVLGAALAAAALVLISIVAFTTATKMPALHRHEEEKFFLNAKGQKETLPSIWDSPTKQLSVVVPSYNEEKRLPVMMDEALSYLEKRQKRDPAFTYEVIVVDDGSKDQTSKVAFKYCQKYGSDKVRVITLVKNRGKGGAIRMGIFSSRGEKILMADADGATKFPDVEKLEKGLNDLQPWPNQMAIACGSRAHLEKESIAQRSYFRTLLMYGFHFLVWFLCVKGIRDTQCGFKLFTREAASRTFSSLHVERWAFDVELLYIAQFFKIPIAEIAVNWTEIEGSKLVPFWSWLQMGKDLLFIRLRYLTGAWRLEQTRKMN
# In short: (§1)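 Jurkat crude lysate prepared with a Dounce homogeniser was treated at eight concentrations spanning 0.1 to 10 mM, 10 min at room temperature then 3 min at 37 °C. Solubilisation with 0.8% NP40 and benzonase and ultracentrifugation preceded TMT labelling of the supernatant for LC-MS/MS. Fold change against the detergent-processed vehicle was determined per replicate from vsn-normalised intensities, across three independent experiments.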
# DDX52 = biological target: T2, DDX52 (UniProt Q9Y2R4)
# T2 sequence (whole entry): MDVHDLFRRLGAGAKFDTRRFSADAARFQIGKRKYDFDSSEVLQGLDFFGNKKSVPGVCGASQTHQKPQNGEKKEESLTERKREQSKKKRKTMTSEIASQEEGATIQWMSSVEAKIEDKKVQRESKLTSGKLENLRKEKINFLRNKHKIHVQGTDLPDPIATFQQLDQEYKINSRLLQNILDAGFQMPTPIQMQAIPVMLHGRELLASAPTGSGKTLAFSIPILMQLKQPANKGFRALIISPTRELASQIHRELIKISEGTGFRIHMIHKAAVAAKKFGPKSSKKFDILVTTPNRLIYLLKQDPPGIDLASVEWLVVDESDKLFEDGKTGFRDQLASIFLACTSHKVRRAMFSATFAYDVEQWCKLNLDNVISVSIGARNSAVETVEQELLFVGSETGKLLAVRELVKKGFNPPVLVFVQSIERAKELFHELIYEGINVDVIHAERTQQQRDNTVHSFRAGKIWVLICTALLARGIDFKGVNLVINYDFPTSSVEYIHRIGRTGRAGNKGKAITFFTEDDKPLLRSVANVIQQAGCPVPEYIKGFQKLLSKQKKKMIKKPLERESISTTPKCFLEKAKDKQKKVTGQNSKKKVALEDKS
# In short: as §1
# FHOD1 = biological target: T3, FHOD1 (UniProt Q9Y613)
# T3 sequence (whole entry): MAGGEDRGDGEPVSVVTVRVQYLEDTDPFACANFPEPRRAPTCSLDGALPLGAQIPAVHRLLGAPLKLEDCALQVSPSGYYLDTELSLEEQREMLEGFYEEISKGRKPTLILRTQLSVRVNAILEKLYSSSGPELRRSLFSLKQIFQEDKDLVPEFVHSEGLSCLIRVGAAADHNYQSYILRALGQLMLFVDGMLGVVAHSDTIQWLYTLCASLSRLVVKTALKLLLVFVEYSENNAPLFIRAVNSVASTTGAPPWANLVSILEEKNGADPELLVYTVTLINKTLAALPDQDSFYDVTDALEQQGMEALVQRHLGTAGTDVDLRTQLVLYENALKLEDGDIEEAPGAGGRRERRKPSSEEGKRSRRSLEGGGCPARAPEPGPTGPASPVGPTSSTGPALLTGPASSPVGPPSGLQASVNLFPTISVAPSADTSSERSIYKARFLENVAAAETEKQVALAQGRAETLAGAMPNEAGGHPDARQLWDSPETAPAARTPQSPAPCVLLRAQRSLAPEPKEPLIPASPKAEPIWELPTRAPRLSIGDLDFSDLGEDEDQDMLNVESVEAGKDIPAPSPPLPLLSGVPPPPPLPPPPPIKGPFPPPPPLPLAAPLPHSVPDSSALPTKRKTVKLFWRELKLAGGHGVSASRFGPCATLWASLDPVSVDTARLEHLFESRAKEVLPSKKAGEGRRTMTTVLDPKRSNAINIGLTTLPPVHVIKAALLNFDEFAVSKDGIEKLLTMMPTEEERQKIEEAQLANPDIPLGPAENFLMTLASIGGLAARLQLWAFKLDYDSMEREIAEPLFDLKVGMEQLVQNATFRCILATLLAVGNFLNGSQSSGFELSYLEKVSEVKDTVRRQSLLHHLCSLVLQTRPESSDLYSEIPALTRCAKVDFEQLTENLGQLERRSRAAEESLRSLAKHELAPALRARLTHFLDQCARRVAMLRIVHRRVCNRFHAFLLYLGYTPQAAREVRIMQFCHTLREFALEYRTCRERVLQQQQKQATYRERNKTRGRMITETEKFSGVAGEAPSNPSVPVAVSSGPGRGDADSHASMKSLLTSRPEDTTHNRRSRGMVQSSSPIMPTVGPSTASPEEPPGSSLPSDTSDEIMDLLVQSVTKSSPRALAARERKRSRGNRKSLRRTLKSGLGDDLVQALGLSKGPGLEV
# In short: as §1
# UniProt Q9Y6I3|Q9Y6I3-3 = biological target: T4, UniProt Q9Y6I3|Q9Y6I3-3
# T4 sequence (whole entry): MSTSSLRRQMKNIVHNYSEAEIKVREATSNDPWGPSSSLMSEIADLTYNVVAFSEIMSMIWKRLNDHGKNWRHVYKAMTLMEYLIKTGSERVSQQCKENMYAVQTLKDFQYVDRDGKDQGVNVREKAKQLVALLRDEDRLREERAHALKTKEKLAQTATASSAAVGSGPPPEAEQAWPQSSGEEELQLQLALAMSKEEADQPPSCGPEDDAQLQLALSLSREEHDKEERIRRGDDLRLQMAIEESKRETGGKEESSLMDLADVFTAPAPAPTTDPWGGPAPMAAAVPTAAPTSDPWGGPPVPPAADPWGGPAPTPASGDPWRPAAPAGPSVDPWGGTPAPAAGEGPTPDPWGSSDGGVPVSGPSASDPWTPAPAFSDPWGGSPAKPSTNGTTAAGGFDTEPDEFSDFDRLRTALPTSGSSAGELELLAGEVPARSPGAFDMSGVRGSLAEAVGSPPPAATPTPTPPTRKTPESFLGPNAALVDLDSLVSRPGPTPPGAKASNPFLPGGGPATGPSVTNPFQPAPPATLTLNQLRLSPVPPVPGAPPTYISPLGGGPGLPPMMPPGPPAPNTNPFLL
# In short: as §1
# [1] = biological target: T5, UniProt Q9Y6M7-13|Q9Y6M7-6|Q9Y6M7-9|Q9Y6M7-5|A0A0A0MST8
# T5 sequence (whole entry): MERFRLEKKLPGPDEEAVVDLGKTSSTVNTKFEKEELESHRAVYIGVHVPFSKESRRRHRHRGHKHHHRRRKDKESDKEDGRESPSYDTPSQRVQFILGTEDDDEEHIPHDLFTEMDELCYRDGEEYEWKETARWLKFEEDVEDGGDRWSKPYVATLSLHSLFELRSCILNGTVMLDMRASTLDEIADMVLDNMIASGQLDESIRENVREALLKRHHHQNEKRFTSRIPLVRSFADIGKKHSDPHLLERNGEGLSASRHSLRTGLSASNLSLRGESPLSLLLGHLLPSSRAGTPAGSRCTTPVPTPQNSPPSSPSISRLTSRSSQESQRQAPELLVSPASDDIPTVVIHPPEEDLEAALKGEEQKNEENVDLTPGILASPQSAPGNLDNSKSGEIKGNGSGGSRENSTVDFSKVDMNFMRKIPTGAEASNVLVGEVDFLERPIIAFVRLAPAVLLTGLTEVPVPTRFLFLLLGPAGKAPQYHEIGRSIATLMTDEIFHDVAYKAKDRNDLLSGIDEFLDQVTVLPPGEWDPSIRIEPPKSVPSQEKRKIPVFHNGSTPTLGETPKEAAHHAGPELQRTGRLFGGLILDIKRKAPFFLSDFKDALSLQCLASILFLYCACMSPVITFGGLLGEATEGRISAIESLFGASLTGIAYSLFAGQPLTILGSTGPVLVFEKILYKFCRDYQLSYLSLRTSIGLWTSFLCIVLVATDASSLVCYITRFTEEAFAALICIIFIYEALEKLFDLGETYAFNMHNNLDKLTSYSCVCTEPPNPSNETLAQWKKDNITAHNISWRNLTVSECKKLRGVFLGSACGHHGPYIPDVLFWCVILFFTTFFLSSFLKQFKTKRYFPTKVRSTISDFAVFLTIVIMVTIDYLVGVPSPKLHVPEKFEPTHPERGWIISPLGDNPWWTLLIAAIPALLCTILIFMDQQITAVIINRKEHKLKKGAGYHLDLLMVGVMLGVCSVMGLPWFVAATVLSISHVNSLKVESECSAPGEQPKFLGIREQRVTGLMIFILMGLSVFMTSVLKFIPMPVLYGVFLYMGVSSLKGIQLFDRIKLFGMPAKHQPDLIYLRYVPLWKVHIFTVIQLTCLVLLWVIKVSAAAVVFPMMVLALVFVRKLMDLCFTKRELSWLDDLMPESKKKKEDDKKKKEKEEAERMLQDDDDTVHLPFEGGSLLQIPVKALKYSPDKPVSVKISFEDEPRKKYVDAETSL
# In short: as §1
compound,measurement,setting,value
Nc1ncnc2c1ncn2[C@@H]1O[C@H](COP(=O)(O)OP(=O)(O)OP(=O)(O)O)[C@@H](O)[C@H]1O [adenosine triphosphate],NP40-soluble protein abundance,ALG5; concentration: 1mM,1.03 ± 0.089
same,NP40-soluble protein abundance,ALG5; concentration: 2mM,1.02 ± 0.074
same,NP40-soluble protein abundance,ALG5; concentration: 4mM,1.03 ± 0.088
same,NP40-soluble protein abundance,ALG5; concentration: 6mM,0.97 ± 0.13
same,NP40-soluble protein abundance,ALG5; concentration: 8mM,1.03 ± 0.1
same,NP40-soluble protein abundance,ALG5; concentration: 10mM,1.02 ± 0.058
same,NP40-soluble protein abundance,DDX52; concentration: 1mM,1.11 ± 0.11
same,NP40-soluble protein abundance,DDX52; concentration: 2mM,1.16 ± 0.17
same,NP40-soluble protein abundance,DDX52; concentration: 4mM,1.31 ± 0.27
same,NP40-soluble protein abundance,DDX52; concentration: 6mM,1.41 ± 0.23
same,NP40-soluble protein abundance,DDX52; concentration: 8mM,1.51 ± 0.37
same,NP40-soluble protein abundance,DDX52; concentration: 10mM,1.71 ± 0.49
same,NP40-soluble protein abundance,FHOD1; concentration: 1mM,0.963 ± 0.062
same,NP40-soluble protein abundance,FHOD1; concentration: 2mM,1.01 ± 0.085
same,NP40-soluble protein abundance,FHOD1; concentration: 4mM,1.02 ± 0.058
same,NP40-soluble protein abundance,FHOD1; concentration: 6mM,1.01 ± 0.078
same,NP40-soluble protein abundance,FHOD1; concentration: 8mM,0.952 ± 0.068
same,NP40-soluble protein abundance,FHOD1; concentration: 10mM,0.96 ± 0.055
same,NP40-soluble protein abundance,UniProt Q9Y6I3|Q9Y6I3-3; concentration: 1mM,0.932 ± 0.045
same,NP40-soluble protein abundance,UniProt Q9Y6I3|Q9Y6I3-3; concentration: 2mM,0.915 ± 0.018
same,NP40-soluble protein abundance,UniProt Q9Y6I3|Q9Y6I3-3; concentration: 4mM,0.915 ± 0.023
same,NP40-soluble protein abundance,UniProt Q9Y6I3|Q9Y6I3-3; concentration: 6mM,0.927 ± 0.037
same,NP40-soluble protein abundance,UniProt Q9Y6I3|Q9Y6I3-3; concentration: 8mM,0.907 ± 0.029
same,NP40-soluble protein abundance,UniProt Q9Y6I3|Q9Y6I3-3; concentration: 10mM,0.894 ± 0.014
same,NP40-soluble protein abundance,[1]; concentration: 1mM,1.05 ± 0.022
same,NP40-soluble protein abundance,[1]; concentration: 2mM,1.03 ± 0.026
same,NP40-soluble protein abundance,[1]; concentration: 4mM,1.05 ± 0.036
same,NP40-soluble protein abundance,[1]; concentration: 6mM,1.04 ± 0.032
same,NP40-soluble protein abundance,[1]; concentration: 8mM,1.06 ± 0.024
same,NP40-soluble protein abundance,[1]; concentration: 10mM,1.02 ± 0.034
